The values below come from PubChem BioAssay (NCI).

“And” between values parts separate entries of the source, which are not always exact repeats. Identical values can stand only once. This is part of a sample that, as a whole, favours compounds with a hit. Of some 83,000 tested, about 20% had one in any assay.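 Single-dose data. Exposure time 48 hours. Values below 10 considered active.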 The source made the active and inactive calls.

Assay in all cases: NCI-60 one-dose screen, 48 h (100 = growth as untreated, 0 = no growth, -100 = all killed)
Conditions in all cases: 10 µM unless noted

Assay [1] concerns NCI-H23 lung.
Assay [2] relates to NCI-H226 lung.
Assay [3] has as its system NCI-H322M lung.
Assay [4] has as its system HOP-62 NSCLC.
The subject of assay [5] is NCI-H460 lung.
For assay [6], the system named is HOP-92 NSCLC.
Assay [7] has as its system NCI-H522 lung.
For assay [8], the system named is A549/ATCC NSCLC.
Assay [9] relates to 786-0 renal.
Assay [10] deals with COLO 205 colon.

As to `Cc1cc(N)c2ccccc2[n+]1CCCCCCCCCC[n+]1c(C)cc(N)c2ccccc21`, the growth in assay [1] was 5.83% (active) and -29.4% (active); in [2], 13.8% (inactive) and 31.5% (inactive); in [3] it was 11.2% (inactive) and 41.8% (inactive); in [4] it was 16.3% (inactive) and 25.4% (inactive); in assay [5], 1.44% (active) and -18.2% (active); in assay [6], -22.2% (active) and 7.42% (active). In addition, the growth in assay [7] was -8.65% (active) and -8.09% (active); in assay [8] it was 29.9% (inactive) and -17% (active); in assay [9], 18.7% (inactive) and 20.8% (inactive); in assay [10], -50.2% (active) and -45.7% (active).
Regarding `CCCCCCCCCCCCCCNCc1ccccc1`, the growth in assay [1] is 75.7% (inactive); in assay [2] it was 60.1% (inactive); in [3], 106% (inactive); in assay [4], 94.1% (inactive); in [5], 77.4% (inactive); in assay [6], 48.8% (inactive). Also, the growth in assay [7] is 75.8% (inactive); in assay [8], 108% (inactive); in assay [9], 67.8% (inactive); in [10], -40.9% (active).
With `CC(=O)Nc1cccc2cc(O)ccc12`, the growth in [1] is 99% (inactive) and 101% (inactive) and 103% (inactive); in [2] it was 98.2% (inactive) and 98.1% (inactive) and 102% (inactive); in assay [3], 110% (inactive) and 116% (inactive); in [4], 100% (inactive) and 93.1% (inactive) and 95.8% (inactive); in [5] it was 114% (inactive) and 103% (inactive) and 105% (inactive); in assay [6], 64.6% (inactive) and 88.7% (inactive) and 73.6% (inactive). Further, the growth is 101% (inactive) and 109% (inactive) and 84.1% (inactive) in assay [7]; 118% (inactive) and 111% (inactive) and 98.6% (inactive) in [8]; 109% (inactive) and 104% (inactive) and 98.9% (inactive) in [9]; 106% (inactive) and 110% (inactive) and 104% (inactive) in assay [10].
On to `O=C1C=CC(=O)N1C1c2ccccc2-c2ccccc21`, for which the growth in assay [1] was 98.1% (inactive); in assay [2] it was 95.6% (inactive); in assay [3] it was 94.6% (inactive); in [4] it was 96.3% (inactive); in assay [5], 96.5% (inactive); in assay [6], 67.5% (inactive). For the same molecule, the growth in assay [7] is 29.4% (inactive); in assay [8], 91.4% (inactive); in [9], 75.2% (inactive); in [10], 20% (inactive).
For the molecule `Oc1ccc(/C=N/NC(=S)Nc2ccccc2)nc1`, the growth in assay [1] was 14.9% (inactive); in [2] it was 5.69% (active); in [3], 21.2% (inactive); in [4] it was 12.2% (inactive); in [5], 2.79% (active); in assay [6], -0.553% (active). In addition, the growth in assay [7] was -14.2% (active); in [8], 11.5% (inactive); in assay [9], -21% (active); in [10] it was 24.4% (inactive).
With `CN(C)c1ccc(/C=N/N=C(\C#N)[S][Sn]([Cl])([c]2ccccc2)[c]2ccccc2)cc1`, the growth in assay [1] is 28.6% (inactive); in [2], -69.4% (active); in assay [3], 84.1% (inactive); in assay [4], 84.5% (inactive); in assay [5], 84.3% (inactive); in assay [6], -15.6% (active). The growth was -81.4% (active) in assay [7], 78.3% (inactive) in assay [8], 10.8% (inactive) in assay [9] and -51.6% (active) in [10].
Consider `CC1OC(OC2C(OC3CCC4(C)C(CCC5(C)C4CC=C4C6CC(C)(C)CCC6(CO)C(O)CC45C)C3(C)C)OC(C(=O)O)C(OC3OC(COC4OC(CO)C(O)C(O)C4O)C(O)C(O)C3O)C2O)C(O)C(O)C1O` (stereo not given), for which the growth was -82.1% (active) in [1]; -63.6% (active) in [2]; -96.2% (active) in [3]; -71.6% (active) in assay [4]; 15.4% (inactive) in assay [5]; -38.7% (active) in assay [6]. Moreover, the growth is -64.9% (active) in assay [7], -70.1% (active) in [8], -91.9% (active) in assay [9] and -86% (active) in assay [10].
Regarding `COc1ccccc1/C=C\C(=O)c1ccccc1`, the growth in assay [1] was 79.8% (inactive); in assay [2], 85.8% (inactive); in assay [3] it was 95% (inactive); in assay [4] it was 85.9% (inactive); in assay [5], 59.5% (inactive); in assay [6], 16.3% (inactive). The growth in assay [7] is 39.2% (inactive); in assay [8] it was 96.4% (inactive); in assay [9], 81.9% (inactive); in [10], 111% (inactive).
As for `O=C(/C=C/C=C/c1ccccc1)c1ccco1`, the growth in [1] is 92.2% (inactive); in assay [2], 109% (inactive); in assay [3], 110% (inactive); in assay [4], 117% (inactive); in [5], 94.7% (inactive); in assay [6] it was 96.1% (inactive). Further, the growth in [7] was 38% (inactive); in [8] it was 101% (inactive); in assay [9] it was 104% (inactive); in assay [10], 103% (inactive).
With `O=C1c2cccnc2-c2nccc3c2c1nc1cc(Br)ccc13`, the growth in assay [1] is -78.4% (active) and -66.2% (active); in assay [2], -43.8% (active) and -48.5% (active); in [3], -99.2% (active) and -89.2% (active); in [4] it was -68.6% (active) and -85.7% (active); in [5] it was -52.9% (active) and -78.6% (active); in assay [6] it was -17.1% (active) and -72.6% (active). For the same molecule, the growth in assay [7] is -60.8% (active) and -66% (active); in assay [8] it was -65.9% (active) and -81% (active); in [9], -86.6% (active) and -85.6% (active); in assay [10], -85.6% (active) and -85% (active).
Consider `OC(CNc1ccnc2cc(Cl)ccc12)CNc1ccnc2cc(Cl)ccc12`, for which the growth was 72% (inactive) in assay [1]; 39.3% (inactive) in assay [2]; 52.1% (inactive) in [3]; 98.7% (inactive) in [4]; 63.5% (inactive) in assay [5]; 77.6% (inactive) in [6]. For the same molecule, the growth in assay [7] is -3.14% (active); in assay [8], 95.3% (inactive); in assay [9], 95.5% (inactive); in assay [10], -55.4% (active).
Take `O=C1c2ccccc2C(=O)N1c1ccccc1`: the growth was 106% (inactive) in assay [1]; 101% (inactive) in assay [2]; 99.1% (inactive) in assay [3]; 96.9% (inactive) in [4]; 104% (inactive) in assay [5]; 104% (inactive) in assay [6]. The growth in [7] is 90.9% (inactive); in assay [8] it was 90.7% (inactive); in assay [9], 105% (inactive); in assay [10], 106% (inactive).
